# Assay results as given in PubChem BioAssay AID504727 (Broad Institute, 2011).
# Calls of active or inactive are those of the source.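 How the source made its calls: active means fitted half-maximal concentration AC50 at or below ten times the highest valid tested dose, with signal falling as DNA is displaced (actives reach about 34 µM in these data); inconclusive means flat fit at moderate signal loss, or poor fit quality; inactive means the rest, including signal rising instead of falling.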
# Assay: DNA intercalators displacing acridine orange, dose response, artefact control for KSHV LANA DNA-binding inhibitor project, biochemical, fluorescence polarization, cherry-picked samples, set 2 (AID 504727)
# Conditions: AC50: Acridine orange-DNA displacement; series mostly up to 35 µM
row,Compound,AC50
1,NNC(=O)C1C(O)CCC2CN3CCc4c([nH]c5ccccc45)C3CC21 (stereo not drawn),inactive
2,O=C(O)c1cc(N2C(=O)C=CC2=O)cc(N2C(=O)C=CC2=O)c1,inactive
3,Nc1ccc2cc3[nH]c4cc(N)ccc4c3nc2c1,1480 nM (active)
4,COc1ccc2[nH]c3c(C)c4cc[n+](C)cc4c(C)c3c2c1,2530 nM (active)
5,O=c1cc2c(=O)oc3cc(O)c(O)oc3c2c(O)c1O,inactive
6,CCc1noc(C)c1C(=O)NCCc1c[nH]c2ccccc12,inactive
7,CCOC(=O)C1=C(O)/C(=C/c2cc(C)n(-c3ccccc3)c2C)N=C1C,inactive
8,COc1ccc(Cn2nnc3c(=O)[nH]c(C4CCCN(C(=O)c5ccccc5)C4)nc32)cc1 (stereo not drawn),inactive
9,Nc1nc(C(F)(F)F)cc(=O)[nH]1,inactive
10,CC1=[N+](C)N(c2ccccc2)C(=O)C1N=C/C=C/c1ccccc1 (stereo not drawn),inactive
11,c1ccc2[nH]c3cc4ncnc4cc3nc2c1,11700 nM (active)
12,O=C1CCN2C=Nc3cccc4ccc1c2c34,2290 nM (active)
13,CCc1ccc(C2CC(c3cccc(Cl)c3)n3nc(N)nc3N2)cc1 (stereo not drawn),inactive
14,O=C(Nc1ccc(Br)cn1)c1cccc2ccccc12,inactive
15,Nc1ccc2c3c(cccc13)C(=O)N(c1ccccc1)C2=O,3910 nM (active)
16,Cn1c(=O)c(N)c2c3c(c(Br)ccc31)C(=O)c1ccccc1-2,2990 nM (active)
17,O=C(NCC1CCCO1)c1cccc(S(=O)(=O)N(Cc2ccccc2)c2ccccc2)c1 (stereo not drawn),inactive
18,CCN(CCCNC(=O)Cn1cc2c(n1)CCCC2)c1cccc(C)c1,inactive
19,COc1cc(-c2ccc(Nc3ccccc3C(=O)O)c(OC)c2)ccc1Nc1ccccc1C(=O)O,inactive

row,Compound,AC50
1,Nc1ccccc1C(=O)N1O[C@@H]2C=C[C@H]1CC2,inactive
2,O=C(O)CC(C(=O)O)N1C(=O)/C(=C/C=C/c2ccco2)SC1=S (stereo not drawn),inactive
3,CC(Oc1ccccc1)c1nnc(N)s1 (stereo not drawn),17500 nM (active)
4,Cc1ccc(S(=O)(=O)Nc2ccc(Br)cc2C(NCC(=O)O)c2ccccc2)cc1 (stereo not drawn),inactive
5,COc1ccc(-c2n[nH]c(=S)n2-c2ccc(C)cc2)cc1,inactive
6,CCOC(=O)C1Nc2ccc(C(=O)O)cc2C2C=CCC12 (stereo not drawn),inactive
7,O=S(=O)(NCc1cccnc1)c1ccc(Cl)s1,inactive
8,COc1cccc2c1C(=O)c1c(O)c3c(c(O)c1C2=O)C[C@@](O)(C(=O)CO)C[C@@H]3O[C@H]1C[C@H](N)[C@H](O)[C@H](C)O1,2400 nM (active)
9,Nc1nc(SCC(=O)N2CCCCC2)[nH]c(=O)c1NC(=O)c1cccs1,inactive
10,C/C(=N/NC(=O)c1cc(O)c(O)c(O)c1)c1ccc([N+](=O)[O-])cc1,inactive
11,N=C1/C(=C\c2ccc(Br)o2)C(=O)N=C2SC(CC(=O)N3CCOCC3)=NN12,inactive
12,O=C(O)C1(c2ccccc2)CCN(S(=O)(=O)c2ccc(Cl)s2)CC1,inactive
13,NC(=O)C1(N2CCCCC2)CCN(Cc2ccc(Br)cc2)CC1,inactive
14,O=C1/C(=C/C=C/c2ccco2)SC(=S)N1NS(=O)(=O)c1ccccc1,inactive
15,C=CCNC(=S)N1CCN(S(=O)(=O)c2ccc(C)cc2)CC1,inactive
16,O=C(O)c1ccc2c(c1)[C@@H]1C=CC[C@@H]1[C@H](c1ccccn1)N2,inactive
17,CCCc1nc(NCc2ccccn2)c2nnn(Cc3ccccc3F)c2n1,inactive
18,COc1ccccc1CNC(=O)CCS(=O)(=O)c1cccs1,inactive
19,Cc1cc2c(N)cccc2nn1,inactive
